Data as given in PubChem BioAssay.
The source made the active and inactive calls.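 How the source made its calls, unless noted: active means fluorescence slope after compound addition differing from the mean of all screened samples at 99.7% confidence, in either direction; inactive means the rest.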

Columns and labels:
[1] = inhibitors of TNFa-induced NFkB p65 translocation, primary screen, imaging, HUVEC, MLSMR starter and 10KST1 sets (AID 438;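 active means inhibition above 20% together with a positive visual image hit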;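 further: compound added about 3h40 before a 20 min TNFalpha stimulation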;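 on inhibition: signal is the nuclear over cytoplasmic p65 intensity ratio per well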); conditions: HUVEC TNFa-induced p65 nuclear translocation; cell count: measured here: nuclei count (cytotoxicity indicator), at 2.08 µM; inhibition: at 2 µM, stronger effect = higher value, 0% TNFa-plus-vehicle, 100% no-TNFa wells
[2] = inhibitors of mutant huntingtin aggregation, primary screen, imaging, exon1htt(103Q)mCFP cells, high-content imaging (AID 483;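 active means visual image review flags a hit and inhibition of aggregation exceeds 20%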;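 further: compound exposure lasted 3 days before fixation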;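 on nuclei count: percent of the per-plate median nuclei count of sample wells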); conditions: exon1htt(103Q)mCFP cell line, aggregate imaging, at 2 µM; inhibition of aggregation: stronger effect = higher value; nuclei count: measured here: cell count, toxicity
[3] = inhibitors of E-selectin induction by TNFa, primary screen, imaging, HUVEC, immunofluorescence, MLSMR starter and 10KST1 sets (AID 487;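 active means visually confirmed hit in the image check and inhibition above 20%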;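 on inhibition: signal is fraction of cell area covered by stained E-selectin grains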;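 on nuclei count: 100% = median nuclei count of all wells on the same plate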); conditions: HUVEC TNFalpha-induced E-selectin immunofluorescence imaging, at 2 µM; inhibition: stronger effect = higher value; nuclei count: measured here: cell number, toxicity
[4] = molecular target: Voltage-gated potassium channel subunit beta-2 (Rattus norvegicus) (UniProt P62483); assay: KvBeta enzyme negative modulators, primary screen, biochemical, NADPH fluorescence (AID 622;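 active means fluorescence slope higher than the sample average by over 3 SD, cut at about -0.22 in these data, passing the limit was not always enough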;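 further: slope of raw intensity against log time taken from 70 to 1610 s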); conditions: recombinant KvBeta, 4-cyanobenzaldehyde reduction, at 10 µM, stronger effect = higher value
[5] = molecular target: Voltage-gated potassium channel subunit beta-2 (Rattus norvegicus) (UniProt P62483); assay: KvBeta positive modulators, primary screen, biochemical, NADPH fluorescence (AID 623;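 active means NADPH fluorescence slope more negative than the mean of all samples by about 3 SD, 99.7% confidence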;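 further: fluorescence intensity change per second fitted from 20 to 320 s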); conditions: Recombinant KvBeta, NADPH fluorescence decrease slope, 10 min; at 10 µM; stronger effect = lower value
[6] = molecular target: Alpha-2C adrenergic receptor (Homo sapiens) (UniProt P18825); assay: modulators of alpha2C/GIRK thallium flux, primary screen, cell-based, HEK293 alpha2C/GIRK1/2 (AID 624); conditions: thallium flux BTC fluorescence, at 10 µM, actives lie on both sides;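 further: slope of fluorescence ratio to pre-addition baseline per second over 15 to 24 s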
[7] = inhibitors of Sendai virus-induced IRF3 signaling, primary screen, TLR/RLR signaling modifier project, cell-based, Sendai virus stimulus, luciferase, 10K MLSCN set (AID 602276;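 active means inhibition at or above 50% at 10 µM; inactive means inhibition below 50%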;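 further: firefly luciferase from ISG56 promoter only with Renilla not read in this screen; 0% = Sendai virus plus DMSO and 100% = medium plus DMSO without virus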); conditions: HEK293 RL24 IRF3 luciferase reporter, at 10 µM, stronger effect = higher value
[8] = inhibitors of poly I:C-induced TLR3 signaling, primary screen, cell-based, poly I:C stimulus, luciferase, 10K MLSCN set (AID 602277;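 active means inhibition of the reporter signal at or above 50%; inactive means inhibition below 50%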); conditions: HEK293-TLR3 RL24 IRF3 luciferase reporter, at 10 µM, stronger effect = higher value

Sequence of Alpha-2C adrenergic receptor (Homo sapiens) (P18825 whole entry, looked up): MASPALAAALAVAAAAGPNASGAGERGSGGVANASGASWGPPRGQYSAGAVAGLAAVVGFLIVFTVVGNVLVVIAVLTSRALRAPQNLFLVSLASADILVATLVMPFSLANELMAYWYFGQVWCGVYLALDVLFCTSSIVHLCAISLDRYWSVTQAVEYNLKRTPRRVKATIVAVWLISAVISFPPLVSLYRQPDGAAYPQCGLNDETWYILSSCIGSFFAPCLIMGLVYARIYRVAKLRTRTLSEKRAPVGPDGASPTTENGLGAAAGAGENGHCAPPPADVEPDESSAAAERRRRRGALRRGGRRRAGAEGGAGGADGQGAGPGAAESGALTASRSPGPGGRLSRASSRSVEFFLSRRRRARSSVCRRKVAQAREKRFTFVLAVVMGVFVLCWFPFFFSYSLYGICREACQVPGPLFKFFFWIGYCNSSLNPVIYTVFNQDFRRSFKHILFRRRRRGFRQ
Sequence of Voltage-gated potassium channel subunit beta-2 (Rattus norvegicus) (P62483 whole entry, looked up): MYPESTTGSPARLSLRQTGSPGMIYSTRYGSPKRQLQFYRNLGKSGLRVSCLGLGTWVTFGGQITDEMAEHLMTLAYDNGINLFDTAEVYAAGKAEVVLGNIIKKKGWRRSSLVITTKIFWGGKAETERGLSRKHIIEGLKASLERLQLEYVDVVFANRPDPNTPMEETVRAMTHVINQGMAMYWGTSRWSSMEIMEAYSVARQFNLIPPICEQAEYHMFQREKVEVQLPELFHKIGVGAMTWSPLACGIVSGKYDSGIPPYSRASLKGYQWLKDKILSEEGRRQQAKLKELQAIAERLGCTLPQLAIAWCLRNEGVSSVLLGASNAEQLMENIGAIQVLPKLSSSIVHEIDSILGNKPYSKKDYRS

Structure (SMILES) | cell count [1] | inhibition [1] | inhibition of aggregation [2] | nuclei count [2] [%] | inhibition [3] | nuclei count [3] [%] | fluorescence slope [4] | NADPH fluorescence slope [5] | slope [6] | inhibition [7] | inhibition [8]
COc1ccc(-c2nc(CSCC(=O)N3CCc4ccccc4C3)c(C)o2)cc1OC | 643 | 6.9% (inactive) | -5.2% (inactive) | 101 | 5.9% (inactive) | 116 | -0.603 (inactive) | -1.8e-06 (inactive) | 0.00589 (inactive) | 8.21% (inactive) | 12.7% (inactive)
CCOc1ccc(N2C(N)=NC(N)=NC2(C)C)cc1 | 401 | 2.5% (inactive) | 5.2% (inactive) | 103 | -19.5% (inactive) | 105 | -0.644 (inactive) | 5.9e-05 (inactive) | 0.00717 (inactive) | 11.2% (inactive) | 26.1% (inactive)
CCOc1ccc(C(=O)OCc2nnc(-c3cccs3)o2)cc1OC | 737 | 7.1% (inactive) | 4.7% (inactive) | 101 | -51.1% (inactive) | 137 | -0.603 (inactive) | 1.9e-06 (inactive) | 0.00555 (inactive) | 12.1% (inactive) | 27.5% (inactive)
COCCn1c(C)cc(C(=O)COC(=O)CCN2C(=O)c3ccccc3C2=O)c1C | 287 | 3.2% (inactive) | 17.1% (inactive) | 96.8 | -6.1% (inactive) | 97.3 | -0.528 (inactive) | 6.5e-06 (inactive) | 0.00506 (inactive) | 3.96% (inactive) | 4.05% (inactive)
Cc1ccccc1-n1c(=O)cc(N2CCN(C(=O)c3ccco3)CC2)[nH]c1=O | 543 | 12.5% (inactive) | 6.9% (inactive) | 116 | -8.4% (inactive) | 99.7 | -0.598 (inactive) | 1.7e-05 (inactive) | 0.00562 (inactive) | 13.5% (inactive) | 12.4% (inactive)
N#Cc1c(NC(NC(=O)c2ccco2)C(=O)c2ccccc2)sc2c1CCCC2 (stereo unspecified) | 415 | -6% (inactive) | -7.6% (inactive) | 118 | -31.6% (inactive) | 121 | -0.369 (inactive) | 9.4e-06 (inactive) | 0.00297 (inactive) | 5.59% (inactive) | 22.2% (inactive)
CN1/C(=C\C(=O)C(F)F)C(C)(C)c2ccccc21 | 296 | 3.5% (inactive) | -24% (inactive) | 104 | 17.2% (inactive) | 116 | -0.504 (inactive) | 1.6e-05 (inactive) | 0.00399 (inactive) | 20.8% (inactive) | 17.4% (inactive)
CN(C)C(=O)N1CCC(C(=O)NC2CCCCCCC2)CC1 | 545 | 7.4% (inactive) | 36.8% (active) | 49.6 | -48.1% (inactive) | 106 | -0.381 (inactive) | -2.2e-05 (inactive) | 0.00533 (inactive) | 13% (inactive) | 18.9% (inactive)
O=C(CSc1n[nH]c(-c2ccco2)n1)Nc1sc2c(c1C(=O)Nc1ccccc1)CCCC2 | 298 | -4.3% (inactive) | 3.5% (inactive) | 88.7 | -73.5% (inactive) | 91 | -0.447 (inactive) | -3.7e-05 (inactive) | 0.00332 (inactive) | 4.06% (inactive) | 21.7% (inactive)
O=C(NCc1ccccc1)c1cc(-c2ccco2)on1 | 445 | -0.9% (inactive) | -0.2% (inactive) | 102 | -18.9% (inactive) | 103 | -0.506 (inactive) | -3.5e-05 (inactive) | 0.00556 (inactive) | -27.8% (inactive) | -74.9% (inactive)
COc1ccc(C(=O)Nn2c(C3CCC3)nc3ccccc3c2=O)c(OC)c1 | 657 | -10.2% (inactive) | -14% (inactive) | 111 | 14.7% (inactive) | 129 | -0.585 (inactive) | -7.6e-07 (inactive) | 0.00893 (inactive) | -0.704% (inactive) | 5.08% (inactive)
O=C(Nc1ccccc1-c1ccccc1)NC1CCN(C(=O)N2CCOCC2)CC1 | 497 | 0% (inactive) | -19.4% (inactive) | 113 | 6.6% (inactive) | 96.7 | -0.5 (inactive) | -4.4e-05 (inactive) | 0.00404 (inactive) | 13.4% (inactive) | 18.7% (inactive)
CCCc1ccc(S(=O)(=O)NCCc2ccncc2)cc1 | 352 | -15.7% (inactive) | -25.5% (inactive) | 109 | -94.2% (inactive) | 121 | -0.585 (inactive) | -2.4e-05 (inactive) | 0.00524 (inactive) | -3.61% (inactive) | -11.2% (inactive)
CCN(CC)CC(C)CNC(=O)CC(C(=O)N1CCc2ccccc21)n1ccnc1 (stereo unspecified) | 604 | -10% (inactive) | 10.7% (inactive) | 98.5 | -125% (inactive) | 110 | -0.464 (inactive) | 6.1e-05 (inactive) | 0.00462 (inactive) | 3.93% (inactive) | 11% (inactive)
Cn1c(=O)c2nc(Cl)n(Cc3ccc(Cl)cc3Cl)c2n(C)c1=O | 719 | -22.4% (inactive) | 11.5% (inactive) | 89.6 | -7.8% (inactive) | 110 | -0.514 (inactive) | -4.5e-05 (inactive) | 0.00452 (inactive) | 21.4% (inactive) | 23.2% (inactive)
CC(C)(C)NC(=O)Cn1c(=O)oc2ccc(Cl)cc21 | 676 | 0% (inactive) | 1.8% (inactive) | 116 | -47.1% (inactive) | 106 | -0.407 (inactive) | 6.2e-05 (inactive) | 0.00569 (inactive) | 0.919% (inactive) | 20.8% (inactive)
CCC(C)(C)n1nnnc1C(c1ccncc1)N1CCN(c2cccc(OC)c2)CC1 (stereo unspecified) | 410 | 1% (inactive) | -2.6% (inactive) | 95.6 | -31.9% (inactive) | 98.8 | -0.629 (inactive) | -2e-05 (inactive) | 0.00376 (inactive) | 23.4% (inactive) | 28.6% (inactive)
Cc1c(C(=O)Nc2ccncc2)oc2c1C(=O)CC(C)(C)C2 | 254 | 9.6% (inactive) | 18.9% (inactive) | 85.4 | -44.5% (inactive) | 97.2 | -0.408 (inactive) | -2.8e-05 (inactive) | 0.00527 (inactive) | 7.94% (inactive) | -3.33% (inactive)
Cc1oc(-c2ccccc2F)nc1CS(=O)(=O)CC(=O)NCCCN1CCc2ccccc2C1 | 649 | 11% (inactive) | 16.1% (inactive) | 68.5 | 27.9% (inactive) | 108 | -0.508 (inactive) | -5.3e-07 (inactive) | 0.00532 (inactive) | 10.5% (inactive) | 18.8% (inactive)
CCOC(=O)C1=C(C)NC(C)=C(C(=O)OCC)C1C(=O)OC1CCOC1=O (stereo unspecified) | 653 | -4.7% (inactive) | 5.7% (inactive) | 112 | -121% (inactive) | 103 | -0.587 (inactive) | -2.6e-05 (inactive) | 0.00602 (inactive) | 9.93% (inactive) | 20% (inactive)
CCOC(=O)Cc1nnc2c(Nc3ccc(C)cc3)nc3nonc3n12 | 352 | 1% (inactive) | 15% (inactive) | 87.3 | 6.7% (inactive) | 83 | -0.612 (inactive) | -1.4e-05 (inactive) | 0.00447 (inactive) | 23.5% (inactive) | 34.9% (inactive)
Cc1nnc(N(C)C(=O)Cc2ccc3c(c2)OCO3)s1 | 709 | -6.1% (inactive) | 15.2% (inactive) | 107 | 6.8% (inactive) | 112 | -0.55 (inactive) | 1.1e-05 (inactive) | 0.00419 (inactive) | 21.5% (inactive) | 39.7% (inactive)
CC1=C(C(=O)Nc2ccc(F)cc2)C(c2cccc(C)c2)n2nc(CCCO)nc2N1 (stereo unspecified) | 784 | -3.5% (inactive) | 6.5% (inactive) | 88.4 | -32.3% (inactive) | 133 | -0.405 (inactive) | -1.6e-05 (inactive) | 0.00457 (inactive) | 13.9% (inactive) | 41.1% (inactive)
CCCCN(C(=O)c1ccc(Cl)cc1)C1CC2CCC(C1)N2C (stereo unspecified) | 588 | 6.5% (inactive) | 5.4% (inactive) | 114 | -93.1% (inactive) | 116 | -0.561 (inactive) | -6.5e-05 (inactive) | 0.0056 (inactive) | -6.18% (inactive) | 35.3% (inactive)
CCc1cc(=O)oc2cc(OC(C)=O)cc(OC(C)=O)c12 | 602 | -6% (inactive) | 12.3% (inactive) | 104 | 19.2% (inactive) | 97.5 | -0.0715 (active) | 2.1e-05 (inactive) | 0.00397 (inactive) | 11.6% (inactive) | 14% (inactive)
COc1ccccc1NC(=O)C1=C(C)Nc2nc(CCCO)nn2C1c1cccnc1 (stereo unspecified) | 318 | 1.6% (inactive) | 10.7% (inactive) | 102 | -30.7% (inactive) | 114 | -0.631 (inactive) | -3.9e-05 (inactive) | 0.00626 (inactive) | 6.83% (inactive) | 5.25% (inactive)
